The results in this text go back to PubChem BioAssay (EPA / NIEHS).

In assay [1] the target is Bile acid receptor (Homo sapiens) (UniProt Q96RI1). In words: ATG_IR1_CIS: Attagene CIS-FACTORIAL HepG2 Assay for human Nuclear Receptor Subfamily 1 Group H Member 4 (NR1H4), IR1 submotif (AID 2282946). The settings on record: IR1 reporter transcription, actives raise or lower the signal. In outline:
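HepG2 cells transiently transfected with multiplexed cis-element reporter units read endogenous transcription factor activity. After 24 h compound exposure, reporter mRNA was quantified by RT-PCR, fluorescent labelling, HpaI digestion and capillary electrophoresis; bidirectional fitting versus DMSO baseline.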

Assay [2] can be described thus: ATG_GRE_CIS: Attagene CIS-FACTORIAL HepG2 Assay for human Glucocorticoid Response Elements (GRE) (AID 2282947). The settings on record: HepG2 GRE cis-reporter, Attagene multiplex mRNA; actives raise or lower the signal. An outline of the steps: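 Reporter transcripts read by RT-PCR with capillary electrophoresis fluorescence after a 24 h chemical exposure of HepG2 cells transiently transfected with multiple cis-element reporter units. Gain or loss fitted against DMSO.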

The nature of assay [3]: ATG_ISRE_CIS: Attagene CIS-FACTORIAL HepG2 Assay for human Interferon Regulatory Factor 1 (IRF1) binding to an Interferon-Stimulated Response Element (ISRE) (AID 2282948). The settings on record: HepG2 ISRE cis-reporter (Attagene), mRNA transcription readout; actives raise or lower the signal. An outline of the steps: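 Multiplexed mRNA reporter readout in human liver HepG2 cells: cis-element-driven reporters transfected, compound added for 24 h, transcripts amplified, fluorescently labelled and sized by capillary electrophoresis; curve fitting bidirectional against DMSO.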

A short description of assay [4]: ATG_M_32_CIS: Attagene CIS-FACTORIAL HepG2 Assay for M32 Transcription Factor (Internal Marker) (AID 2282949).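 Note: background control marker of the multiplexed CIS panel rather than a real target.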 The settings on record: HepG2 Attagene cis-factorial M32 reporter, mRNA; actives raise or lower the signal. In outline:
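HepG2 human liver cells transiently transfected with cis-promoter-driven multiple reporter transcription units, dosed 24 h. Reporter mRNA quantified by RT-PCR, FAM-labelled primer extension, HpaI digest and capillary electrophoresis; bidirectional fit versus DMSO baseline.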

Assay [5] is described as follows: ATG_M_06_CIS: Attagene CIS-FACTORIAL HepG2 Assay for M06 Transcription Factor (Internal Marker) (AID 2282950). The settings on record: HepG2 Attagene CIS-FACTORIAL M06 internal marker reporter; actives raise or lower the signal. An outline of the steps: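 One of many multiplexed endpoints: HepG2 reporter mRNA after 24 h dosing, detected by RT-PCR and capillary electrophoresis fluorescence; gain or loss of signal analysed against DMSO.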

Assay [6] addresses Hypoxia-inducible factor 1-alpha (Homo sapiens) (UniProt Q16665). The assay is described as follows: ATG_HIF1a_CIS: Attagene CIS-FACTORIAL HepG2 Assay for human Hypoxia Inducible Factor 1 (HIF1A) (AID 2282951). Conditions: HepG2 Attagene cis-factorial HIF1a reporter transcription; actives raise or lower the signal. An outline of the steps: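 Cis-element reporter constructs were transiently transfected into HepG2 cells, which were treated for 24 h; reporter RNA was reverse-transcribed, amplified, labelled and resolved by capillary electrophoresis.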

Assay [7] deals with Hepatocyte nuclear factor 6 (Homo sapiens) (UniProt Q9UBC0). The assay is described as follows: ATG_HNF6_CIS: Attagene CIS-FACTORIAL HepG2 Assay for human Hepatocyte Nuclear Factor 6 (HNF6) (AID 2282952). Conditions: HepG2 Attagene cis-factorial HNF6 reporter transcription; actives raise or lower the signal. An outline of the steps: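 Endogenous factor activity read in transiently transfected HepG2 via promoter-regulated reporter transcripts. RNA harvested 24 h post-dosing, reverse-transcribed, PCR-amplified, FAM-labelled, HpaI-digested and resolved by capillary electrophoresis; fitted in both directions against DMSO.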

In assay [8] the target is Heat shock factor protein 1 (Homo sapiens) (UniProt Q00613). In words: ATG_HSE_CIS: Attagene CIS-FACTORIAL HepG2 Assay for human Heat Shock Transcription Factor 1 (HSE) (AID 2282953). The settings on record: HepG2 HSE cis-reporter, Attagene RNA transcription; actives raise or lower the signal. An outline of the steps: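 Using HepG2 with transfected cis-driven reporter constructs, compound effects on endogenous factor activity are scored as reporter mRNA change at 24 h. Detection: RT-PCR, HpaI digestion, capillary electrophoresis; bidirectional fitting to DMSO.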

The nature of assay [9]: ATG_MRE_CIS: Attagene CIS-FACTORIAL HepG2 Assay for human Metal Responsive Element (MRE) (AID 2282954). The settings on record: HepG2 MRE cis-reporter transcription, Attagene multiplex; actives raise or lower the signal. In outline:
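Endogenous MRE-dependent transcription read as reporter mRNA in transiently transfected human HepG2 cells at 24 h. RNA reverse-transcribed, PCR-amplified, labelled and resolved by capillary electrophoresis; gain or loss relative to DMSO.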

Assay [10] in a line: ATG_PBREM_CIS: Attagene CIS-FACTORIAL HepG2 Assay for human Phenobarbital-responsive Enhancer Module (PBREM) (AID 2282955). Conditions: HepG2 PBREM cis-reporter, Attagene multiplexed transcription; actives raise or lower the signal. An outline of the steps:
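Multiplexed cis-reporter readout in human hepatoma HepG2 cells; PBREM-regulated transcript quantified after 24 h exposure by fluorescent RT-PCR fragment analysis. Signal changes up or down fitted relative to DMSO.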

Assay [11] concerns the target Paired box protein Pax-6 (Homo sapiens) (UniProt P26367). The assay is described as follows: ATG_Pax6_CIS: Attagene CIS-FACTORIAL HepG2 Assay for human Paired Box 6 (PAX6) (AID 2282956). The settings on record: HepG2 CIS-FACTORIAL PAX6 reporter transcription, RNA readout; actives raise or lower the signal. In outline:
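Fluorescent RT-PCR products separated by capillary electrophoresis report PAX6-linked promoter mRNA in HepG2 cells 24 h post-dose. Curves fitted bidirectionally, DMSO as negative control.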

A short description of assay [12]: ATG_PXRE_CIS: Attagene CIS-FACTORIAL HepG2 Assay for human Pregnane X Receptor Element (PXRE) (AID 2282957). The settings on record: HepG2 Attagene CIS-FACTORIAL PXRE reporter, mRNA; actives raise or lower the signal. In outline: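 Reporter transcripts under endogenous PXR-responsive cis-regulation quantified from total RNA of transfected HepG2 cells 24 h post-dosing, via RT-PCR with fluorescent primer extension and capillary electrophoresis. Gain or loss of signal fitted against DMSO baseline.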

Assay [13] in a line: ATG_PPRE_CIS: Attagene CIS-FACTORIAL HepG2 Assay for human Peroxisome Proliferator-activated Response Element (PPRE) (AID 2282958). Conditions: HepG2 PPRE cis-element reporter, Attagene transcription factor profiling; actives raise or lower the signal. In outline:
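DMSO served as negative control and baseline for bidirectional curve fitting. Signal came from PPRE-regulated reporter mRNA in HepG2 cells, measured 24 h post-dosing by RT-PCR, 6-FAM primer extension and capillary electrophoresis.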

Assay [14] is described as follows: ATG_RORE_CIS: Attagene CIS-FACTORIAL HepG2 Assay for human RAR-related Orphan Receptor Element (RORE) (AID 2282959). The settings on record: HepG2 Attagene cis-factorial RORE reporter, mRNA; actives raise or lower the signal. In outline: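 Transfect HepG2 with MRTUs; treat 24 h; extract RNA; RT with oligo(dT); PCR with reporter-specific primers; 6-FAM primer extension; HpaI digest 2 h at 37 C; capillary electrophoresis. Fit vs DMSO, bidirectional.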

Assay [15] can be described thus: ATG_Sox_CIS: Attagene CIS-FACTORIAL HepG2 Assay for human SRY-box transcription factor (SOX) (AID 2282960). The settings on record: HepG2 Attagene cis-factorial SOX reporter, mRNA; actives raise or lower the signal. An outline of the steps: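 Fluorescence-labelled cDNA fragments from reporter transcripts, sized by CE, give the signal. Cells: HepG2, transiently transfected with cis-regulated reporter units. Exposure 24 h; DMSO negative control; bidirectional curve fitting.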

For assay [16], the target named is Transcription factor Sp1 (Homo sapiens) (UniProt P08047). The assay is described as follows: ATG_Sp1_CIS: Attagene CIS-FACTORIAL HepG2 Assay for human Specificity Protein 1 (Sp1) (AID 2282961). Conditions: HepG2 Sp1 cis-reporter transcription, actives raise or lower the signal. An outline of the steps:
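Chemicals are dosed onto HepG2 cells transfected with multiple cis-promoter reporter constructs, and after 24 h reporter RNA is reverse-transcribed, PCR-amplified and resolved by capillary electrophoresis for fluorescence quantitation; activity is scored up or down against DMSO.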

Assay [17] is described as follows: ATG_SREBP_CIS: Attagene CIS-FACTORIAL HepG2 Assay for human Sterol Regulatory Element Binding (SREBP) (AID 2282962). Conditions: HepG2 Attagene cis-factorial SREBP reporter, mRNA; actives raise or lower the signal. An outline of the steps: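 Endogenous factor activity is measured in HepG2 through multiplexed reporter units under cis-element control. Following a 24 h incubation, reporter transcripts are reverse-transcribed, PCR-amplified and sized by capillary electrophoresis; activity is fitted in both directions relative to DMSO.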

Assay [18] deals with Signal transducer and activator of transcription 3 (Homo sapiens) (UniProt P40763). In words: ATG_STAT3_CIS: Attagene CIS-FACTORIAL HepG2 Assay for human Signal Transducer and Activator of Transcription 3 (STAT3) (AID 2282963). Conditions: HepG2, Attagene cis-factorial STAT3 reporter transcription; actives raise or lower the signal. In outline: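 Readout is reporter transcript quantified by RT-PCR and capillary electrophoresis, with 6-FAM primer extension and HpaI digestion. Total RNA is taken 24 h after dosing transiently transfected HepG2 carrying cis-regulated reporter units. Bidirectional fit against DMSO.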

Assay [19] can be described thus: ATG_TA_CIS: Attagene CIS-FACTORIAL HepG2 Assay for human TA Basal Promoter (AID 2282964). The settings on record: HepG2 Attagene CIS-factorial TA basal promoter reporter; actives raise or lower the signal. An outline of the steps: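 Transient MRTU transfection of HepG2 preceded 24 h compound exposure. Reporter mRNA levels were then read by RT-PCR with capillary electrophoresis, and this background-control endpoint was fitted bidirectionally to DMSO.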

Assay [20] in a line: ATG_TCF_b_cat_CIS: Attagene CIS-FACTORIAL HepG2 Assay for human T-Cell-Factor with beta-catenin (TCF/b-cat) (AID 2282965). The settings on record: HepG2 TCF/beta-catenin cis-reporter transcription, actives raise or lower the signal. In outline:
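Endogenous transcription factor activity is captured through cis-promoter reporter constructs transiently introduced into human HepG2 liver cells. Induced reporter mRNA is measured after 24 h and fitted bidirectionally relative to DMSO.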

The source made the active and inactive calls. Rule for the calls: active = hit-call score of the fitted dose curve at least 0.9, where 1 is the maximum; inactive = score below 0.9.

Sequence of Hypoxia-inducible factor 1-alpha (Homo sapiens) (Q16665 whole entry, looked up): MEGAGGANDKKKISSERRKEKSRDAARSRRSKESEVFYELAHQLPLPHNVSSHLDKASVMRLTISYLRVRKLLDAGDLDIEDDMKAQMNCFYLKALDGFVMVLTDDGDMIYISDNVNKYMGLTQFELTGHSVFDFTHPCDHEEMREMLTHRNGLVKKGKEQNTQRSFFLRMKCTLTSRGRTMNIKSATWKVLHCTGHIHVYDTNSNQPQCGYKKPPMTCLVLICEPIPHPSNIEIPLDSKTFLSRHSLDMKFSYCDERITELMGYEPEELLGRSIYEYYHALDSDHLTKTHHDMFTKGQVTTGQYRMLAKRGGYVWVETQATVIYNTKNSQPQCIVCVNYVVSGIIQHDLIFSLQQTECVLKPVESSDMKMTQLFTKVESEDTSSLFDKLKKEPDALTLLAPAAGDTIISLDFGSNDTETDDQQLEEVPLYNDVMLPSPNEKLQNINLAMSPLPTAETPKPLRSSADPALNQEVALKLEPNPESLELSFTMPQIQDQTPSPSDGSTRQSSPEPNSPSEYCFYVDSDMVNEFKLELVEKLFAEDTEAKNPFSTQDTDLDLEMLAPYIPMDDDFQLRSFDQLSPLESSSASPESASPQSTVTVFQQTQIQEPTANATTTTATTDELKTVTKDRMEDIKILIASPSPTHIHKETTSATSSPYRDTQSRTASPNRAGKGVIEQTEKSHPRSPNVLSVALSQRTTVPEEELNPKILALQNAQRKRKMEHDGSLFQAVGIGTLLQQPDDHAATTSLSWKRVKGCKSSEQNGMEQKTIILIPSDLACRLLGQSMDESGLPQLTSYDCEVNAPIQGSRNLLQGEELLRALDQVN
Sequence of Transcription factor Sp1 (Homo sapiens) (P08047 whole entry, looked up): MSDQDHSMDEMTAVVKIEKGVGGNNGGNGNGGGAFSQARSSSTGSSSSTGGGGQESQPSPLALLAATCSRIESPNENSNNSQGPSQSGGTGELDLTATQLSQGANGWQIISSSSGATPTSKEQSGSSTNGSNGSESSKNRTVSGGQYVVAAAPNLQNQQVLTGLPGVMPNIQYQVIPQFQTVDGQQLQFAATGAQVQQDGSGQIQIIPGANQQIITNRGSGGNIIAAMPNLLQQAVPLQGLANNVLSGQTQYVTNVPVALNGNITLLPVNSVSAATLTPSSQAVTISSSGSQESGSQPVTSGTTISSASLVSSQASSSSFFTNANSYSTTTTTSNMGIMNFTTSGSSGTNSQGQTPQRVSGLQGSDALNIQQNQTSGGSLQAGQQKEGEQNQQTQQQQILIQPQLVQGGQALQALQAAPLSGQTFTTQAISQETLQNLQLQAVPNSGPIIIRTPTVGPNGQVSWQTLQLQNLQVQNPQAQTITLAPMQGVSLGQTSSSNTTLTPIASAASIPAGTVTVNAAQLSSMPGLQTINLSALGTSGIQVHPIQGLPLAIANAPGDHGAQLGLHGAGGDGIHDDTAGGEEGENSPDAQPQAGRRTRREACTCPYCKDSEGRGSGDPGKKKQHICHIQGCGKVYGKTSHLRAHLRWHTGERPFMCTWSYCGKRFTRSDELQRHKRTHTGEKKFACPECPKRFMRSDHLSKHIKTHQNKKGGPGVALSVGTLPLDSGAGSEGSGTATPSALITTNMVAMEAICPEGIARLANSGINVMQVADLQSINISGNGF
Sequence of Paired box protein Pax-6 (Homo sapiens) (P26367 whole entry, looked up): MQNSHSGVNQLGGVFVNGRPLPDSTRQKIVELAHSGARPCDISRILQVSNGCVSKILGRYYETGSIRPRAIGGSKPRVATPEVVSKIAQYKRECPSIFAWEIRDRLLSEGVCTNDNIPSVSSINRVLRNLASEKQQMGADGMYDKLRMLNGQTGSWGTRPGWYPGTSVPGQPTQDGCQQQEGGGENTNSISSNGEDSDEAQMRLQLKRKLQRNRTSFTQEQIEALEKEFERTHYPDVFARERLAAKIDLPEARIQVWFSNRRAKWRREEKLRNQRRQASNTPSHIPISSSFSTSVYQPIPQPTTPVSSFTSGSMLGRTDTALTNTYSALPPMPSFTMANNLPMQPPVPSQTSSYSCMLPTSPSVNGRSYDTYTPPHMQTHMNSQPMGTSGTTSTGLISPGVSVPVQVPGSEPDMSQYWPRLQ
Sequence of Heat shock factor protein 1 (Homo sapiens) (Q00613 whole entry, looked up): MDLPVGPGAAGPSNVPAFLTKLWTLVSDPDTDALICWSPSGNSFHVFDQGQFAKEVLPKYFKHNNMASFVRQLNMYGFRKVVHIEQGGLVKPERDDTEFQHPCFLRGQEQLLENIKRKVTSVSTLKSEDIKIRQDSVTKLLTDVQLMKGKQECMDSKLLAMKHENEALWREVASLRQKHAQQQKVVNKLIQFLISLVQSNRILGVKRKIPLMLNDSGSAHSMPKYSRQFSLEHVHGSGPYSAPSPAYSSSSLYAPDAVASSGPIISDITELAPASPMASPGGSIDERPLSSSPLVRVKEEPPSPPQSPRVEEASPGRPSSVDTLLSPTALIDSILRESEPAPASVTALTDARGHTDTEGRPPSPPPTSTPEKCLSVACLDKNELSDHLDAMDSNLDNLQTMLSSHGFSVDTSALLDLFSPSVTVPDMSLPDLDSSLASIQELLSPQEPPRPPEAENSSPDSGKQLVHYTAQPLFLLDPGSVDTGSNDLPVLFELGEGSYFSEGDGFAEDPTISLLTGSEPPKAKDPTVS
Sequence of Signal transducer and activator of transcription 3 (Homo sapiens) (P40763 whole entry, looked up): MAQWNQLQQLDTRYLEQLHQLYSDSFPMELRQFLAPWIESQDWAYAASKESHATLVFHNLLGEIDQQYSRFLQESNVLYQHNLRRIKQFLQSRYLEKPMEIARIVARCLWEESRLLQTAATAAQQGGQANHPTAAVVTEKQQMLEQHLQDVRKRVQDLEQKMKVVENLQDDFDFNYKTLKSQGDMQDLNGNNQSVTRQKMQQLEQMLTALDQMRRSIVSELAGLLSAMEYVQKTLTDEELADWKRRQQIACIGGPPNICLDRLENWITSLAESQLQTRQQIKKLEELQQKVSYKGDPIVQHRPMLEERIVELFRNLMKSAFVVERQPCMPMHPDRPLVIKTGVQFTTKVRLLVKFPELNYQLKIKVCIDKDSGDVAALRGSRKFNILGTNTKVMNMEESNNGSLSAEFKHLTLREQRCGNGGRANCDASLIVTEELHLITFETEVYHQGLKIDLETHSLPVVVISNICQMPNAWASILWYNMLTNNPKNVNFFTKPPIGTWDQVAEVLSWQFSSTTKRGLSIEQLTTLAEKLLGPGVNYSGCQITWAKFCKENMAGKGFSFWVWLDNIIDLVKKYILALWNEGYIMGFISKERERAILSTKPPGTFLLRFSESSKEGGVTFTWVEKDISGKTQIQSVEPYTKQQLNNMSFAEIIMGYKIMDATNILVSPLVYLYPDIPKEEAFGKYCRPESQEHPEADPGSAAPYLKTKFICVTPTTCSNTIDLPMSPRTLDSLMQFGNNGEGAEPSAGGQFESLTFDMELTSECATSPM
Sequence of Bile acid receptor (Homo sapiens) (Q96RI1 whole entry, looked up): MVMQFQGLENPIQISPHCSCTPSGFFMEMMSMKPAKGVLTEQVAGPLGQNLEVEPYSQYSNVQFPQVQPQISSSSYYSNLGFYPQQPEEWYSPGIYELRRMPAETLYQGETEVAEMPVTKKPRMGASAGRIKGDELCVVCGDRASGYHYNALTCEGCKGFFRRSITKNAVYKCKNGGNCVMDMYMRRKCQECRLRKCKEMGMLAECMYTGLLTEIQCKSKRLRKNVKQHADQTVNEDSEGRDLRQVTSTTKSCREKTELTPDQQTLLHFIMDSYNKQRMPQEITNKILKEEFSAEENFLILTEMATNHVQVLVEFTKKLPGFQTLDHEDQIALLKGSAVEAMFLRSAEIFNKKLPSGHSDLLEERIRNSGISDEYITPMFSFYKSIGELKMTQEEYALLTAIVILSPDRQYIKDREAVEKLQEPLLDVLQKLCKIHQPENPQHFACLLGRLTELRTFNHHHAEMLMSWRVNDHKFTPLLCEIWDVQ
Sequence of Hepatocyte nuclear factor 6 (Homo sapiens) (Q9UBC0 whole entry, looked up): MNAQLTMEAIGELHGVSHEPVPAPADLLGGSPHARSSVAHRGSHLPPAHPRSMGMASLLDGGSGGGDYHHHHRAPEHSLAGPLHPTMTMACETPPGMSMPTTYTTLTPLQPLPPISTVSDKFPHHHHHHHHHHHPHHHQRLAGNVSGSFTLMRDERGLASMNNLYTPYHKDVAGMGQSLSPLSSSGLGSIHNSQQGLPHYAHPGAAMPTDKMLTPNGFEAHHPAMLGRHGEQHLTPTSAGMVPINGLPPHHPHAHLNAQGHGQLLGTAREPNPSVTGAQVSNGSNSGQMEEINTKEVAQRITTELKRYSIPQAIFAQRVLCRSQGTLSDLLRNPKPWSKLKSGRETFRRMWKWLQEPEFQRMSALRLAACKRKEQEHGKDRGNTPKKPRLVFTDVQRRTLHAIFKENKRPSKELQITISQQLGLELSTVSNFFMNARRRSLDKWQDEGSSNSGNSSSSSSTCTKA

As for `CCCC[O][Al]([O]CCCC)[O]CCCC`, the compound was classed as inactive in assay [1], in assay [2], in assay [3], in assay [4], in [5] and in assay [6]. The result in assay [7], in assay [8], in [9], in assay [10], in assay [11] and in [12] was inactive. Besides, the call in assay [13], in assay [14], in [15], in assay [16], in [17] and in [18] was inactive. Besides, the call in assay [19] and in assay [20] was inactive.
Turning to `CCN(CCC#N)c1ccc(N=Nc2ccc([N+](=O)[O-])cc2)cc1`, the compound was called inactive in assay [1], in assay [2], in assay [3], in assay [4], in assay [5] and in assay [6]. For the same compound, the compound was classed as inactive in assay [7], in [8], in [9], in [11], in assay [12] and in [13]. The call in assay [14], in [15], in [16], in assay [17], in assay [18] and in assay [19] was inactive. For the same compound, the compound was classed as inactive in assay [20].
Consider `CCCCCCCCC=CCCCCCCCC1=NCCN1CCO`, for which the AC50 was 26.1 µM (active) in assay [1]; 189 µM (active) in assay [3]; 60.6 µM (active) in assay [12]; 0.261 µM (active) in assay [13]; 25.9 µM (active) in [18]. For the same compound, the outcome in [2], in assay [4], in assay [5], in assay [6], in assay [7] and in [8] was inactive. Also, the result in assay [9], in assay [10], in assay [11], in assay [14], in assay [15] and in assay [16] was inactive. The compound was classed as inactive in assay [17] and in assay [20].
